# Counter-ions that a name gives are not always drawn. A number with no mark means an inactive call.
# Test system: NCI-H1688
# Assay: inhibition of cell viability relative to untreated control (fraction); higher = stronger growth inhibition, active = 0.5 or more
# Conditions: 30 µM; 24 h
# Outline: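 NCI-H1688 small cell lung cancer cells were seeded at 3 × 10^3 cells/well in 96-well plates and treated 24 h later with a natural compound library (TargetMol) at 30 µM for 24 h, at 37°C with 5% CO2. Viability was read in triplicate with Cell Counting Kit-8 as absorbance at 450 nm. Inhibition of cell viability is expressed as a fraction, derived from viability normalised to the untreated control.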
row,Structure (SMILES),inhibition of cell viability
1,NC[C@H]1O[C@H](O[C@H]2[C@H](O)[C@@H](O[C@H]3O[C@H](CO)[C@@H](O)[C@H](N)[C@H]3O)[C@H](N)C[C@@H]2N)[C@H](O)[C@@H](O)[C@@H]1O [Kanamycin sulfate],0.154
2,Oc1cc(O)cc(/C=C/c2ccc(O)c(O)c2)c1 [Piceatannol],0.164
3,COC1=C(OC)C(=O)C(C/C=C(\C)CC/C=C(\C)CC/C=C(\C)CC/C=C(\C)CC/C=C(\C)CC/C=C(\C)CC/C=C(\C)CC/C=C(\C)CC/C=C(\C)CCC=C(C)C)=C(C)C1=O [Coenzyme Q10 (CoQ10)],-0.0281
4,CNC[C@H](O)c1ccc(O)c(O)c1 [Epinephrine bitartrate],0.0849
5,COC(=O)C1=CO[C@@H](O)[C@@H]2C(CO)=CC[C@H]12 [Genipin],0.135
6,O=C1O[C@H]([C@@H](O)CO)C(O)=C1O [L(+)-Ascorbic acid],0.195
7,CC(C)=CCC[C@](C)(O)[C@H]1CC[C@]2(C)[C@@H]1[C@H](O)C[C@@H]1[C@@]3(C)CC[C@H](O)C(C)(C)[C@@H]3[C@@H](O)C[C@]12C [Protopanaxatriol],-0.051
8,O=C(O)/C=C/CCCCCCCO [10-Hydroxy-2-decenoic acid],0.323
9,O=C[C@H](O)[C@@H](O)[C@H](O)CO (racemic) [DL-Xylose],-0.162
10,CC[C@@H]1C(=O)OC[C@@H]1Cc1cncn1C [(+)-Pilocarpine hydrochloride],0.197
11,CC(=O)[C@@]1(O)CC[C@H]2[C@@H]3CCC4=CC(=O)CC[C@]4(C)[C@H]3CC[C@@]21C [Hydroxyprogesterone],0.102
12,CC1=C(/C=C/C(C)=C/C=C/C(C)=C/C=C/C=C(C)/C=C/C=C(C)/C=C/C2=C(C)CCCC2(C)C)C(C)(C)CCC1 [Beta-Carotene],0.426
13,C=CC[C@@H]1/C=C(\C)C[C@H](C)C[C@H](OC)[C@H]2O[C@@](O)(C(=O)C(=O)N3CCCC[C@H]3C(=O)O[C@H](/C(C)=C/[C@@H]3CC[C@@H](O)[C@H](OC)C3)[C@H](C)[C@@H](O)CC1=O)[C@H](C)C[C@@H]2OC [Tacrolimus (FK506)],0.0216
14,C[C@H]1[C@@H](O)O[C@@H]2O[C@@]3(C)CC[C@H]4[C@H](C)CC[C@@H]1[C@@]24OO3 [Dihydroartemisinin],0.644 (active)
15,C[C@H]1COC2=C1C(=O)C(=O)c1c2ccc2c1CCCC2(C)C [Cryptotanshinone],1 (active)
16,CC(C)[C@H](NC(=O)[C@H](CC(=O)O)NC(=O)[C@H](CCCCN)NC(=O)[C@@H](N)CCCN=C(N)N)C(=O)N[C@@H](Cc1ccc(O)cc1)C(=O)O [Thymopentin],0.0248
17,C[C@H]1[C@H](C)CC[C@]2(C(=O)O)CC[C@]3(C)C(=CC[C@@H]4[C@@]5(C)C[C@@H](O)[C@H](O)[C@@](C)(CO)[C@@H]5[C@H](O)C[C@]43C)[C@H]12 [Madecassic acid],-0.00715

# — the supplement of paper PMC11634586
